# Screening results: PubChem BioAssay, Center for Chemical Genomics, University of Michigan
# Dicer inh = human Dicer pre-microRNA cleavage inhibition | actives 6% (n = 47,000) | z-score at 25 µM | cat-ELCCA pre-miR-21 Dicer processing, chemiluminescence; hits give high values | Q9UPY3; in the data active = z-score above about 3, passing the limit was not always enough;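 also: higher signal means more uncleaved substrate so more Dicer inhibition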
# Target sequence (Q9UPY3 whole entry, looked up): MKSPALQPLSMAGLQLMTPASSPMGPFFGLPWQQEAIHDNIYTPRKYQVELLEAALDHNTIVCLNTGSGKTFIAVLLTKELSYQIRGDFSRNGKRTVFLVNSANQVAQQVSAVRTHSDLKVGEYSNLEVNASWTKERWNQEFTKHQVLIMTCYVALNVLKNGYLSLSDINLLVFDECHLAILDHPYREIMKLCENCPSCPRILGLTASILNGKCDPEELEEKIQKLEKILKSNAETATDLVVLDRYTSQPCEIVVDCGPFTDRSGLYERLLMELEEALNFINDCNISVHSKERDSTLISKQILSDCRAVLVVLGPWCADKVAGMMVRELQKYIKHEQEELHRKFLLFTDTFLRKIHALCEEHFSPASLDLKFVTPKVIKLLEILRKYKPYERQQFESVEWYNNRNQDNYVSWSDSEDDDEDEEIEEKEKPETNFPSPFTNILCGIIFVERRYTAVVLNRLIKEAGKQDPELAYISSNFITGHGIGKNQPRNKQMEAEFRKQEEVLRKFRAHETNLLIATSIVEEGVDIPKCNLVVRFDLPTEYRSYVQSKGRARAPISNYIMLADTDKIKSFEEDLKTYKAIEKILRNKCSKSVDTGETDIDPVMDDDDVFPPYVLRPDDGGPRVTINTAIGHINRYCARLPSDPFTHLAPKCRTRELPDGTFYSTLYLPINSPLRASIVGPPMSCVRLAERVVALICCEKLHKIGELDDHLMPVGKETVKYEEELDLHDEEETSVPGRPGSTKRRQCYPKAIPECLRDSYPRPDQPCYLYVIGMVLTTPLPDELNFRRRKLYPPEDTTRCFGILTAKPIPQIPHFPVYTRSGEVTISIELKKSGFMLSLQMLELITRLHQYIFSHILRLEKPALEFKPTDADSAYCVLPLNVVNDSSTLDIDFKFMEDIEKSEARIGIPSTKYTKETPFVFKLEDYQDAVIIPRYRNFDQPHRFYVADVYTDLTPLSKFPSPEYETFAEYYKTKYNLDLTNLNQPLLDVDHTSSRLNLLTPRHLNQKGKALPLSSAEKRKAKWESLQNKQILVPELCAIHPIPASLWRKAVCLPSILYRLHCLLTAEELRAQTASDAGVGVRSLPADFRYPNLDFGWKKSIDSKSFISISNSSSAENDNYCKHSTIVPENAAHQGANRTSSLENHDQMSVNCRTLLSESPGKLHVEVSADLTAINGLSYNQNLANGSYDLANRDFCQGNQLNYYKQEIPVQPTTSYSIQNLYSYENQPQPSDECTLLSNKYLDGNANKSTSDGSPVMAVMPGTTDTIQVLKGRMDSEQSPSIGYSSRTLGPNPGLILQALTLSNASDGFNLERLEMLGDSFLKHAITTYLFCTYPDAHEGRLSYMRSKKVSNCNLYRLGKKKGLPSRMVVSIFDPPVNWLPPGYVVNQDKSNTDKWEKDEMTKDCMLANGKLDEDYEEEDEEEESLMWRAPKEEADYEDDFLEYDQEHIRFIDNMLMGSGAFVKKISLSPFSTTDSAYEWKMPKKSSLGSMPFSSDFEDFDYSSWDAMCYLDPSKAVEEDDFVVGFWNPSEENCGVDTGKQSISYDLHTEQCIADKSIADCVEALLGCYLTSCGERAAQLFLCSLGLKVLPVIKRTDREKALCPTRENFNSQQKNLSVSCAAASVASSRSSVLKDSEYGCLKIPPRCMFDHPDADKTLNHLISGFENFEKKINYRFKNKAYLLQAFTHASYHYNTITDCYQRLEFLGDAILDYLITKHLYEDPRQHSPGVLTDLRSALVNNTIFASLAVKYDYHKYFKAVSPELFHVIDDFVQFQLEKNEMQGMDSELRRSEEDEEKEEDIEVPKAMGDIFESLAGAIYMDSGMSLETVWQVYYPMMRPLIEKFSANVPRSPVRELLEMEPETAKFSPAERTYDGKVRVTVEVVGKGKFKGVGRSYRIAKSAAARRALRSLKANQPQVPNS
# A number is an active result; – = inactive. Shown is part of a subset that was picked to be rich in hits.
SMILES,Dicer inh
COc1ccccc1-c1nnc2ccc3ccccc3n12,3
CCOC(=O)c1oc2ccc(OC)cc2c1CSc1ccccn1,4
CN1CC=C(/C=C/c2ccccc2)CC1,3.8
Cc1cc(N/N=C/c2ccc([N+](=O)[O-])s2)nc2c(N)n[nH]c12,–
O=C(Nc1ccccc1F)c1cc2n(n1)C(C(F)(F)F)CC(c1ccco1)N2 (centres undefined),–
CCc1c(C)nc(SCc2ccccc2C)c(C#N)c1C,–
Cc1ccc(OCCn2c(SCCO)nc3ccccc32)cc1,–
O=S(=O)(NCc1ccccc1)c1cccc(S(=O)(=O)c2ccc(Cl)cc2)c1,–
O=C(Nc1ccc2c(c1)OCO2)c1cnn2c1NC(c1ccco1)CC2C(F)(F)F (centres undefined),5
O=C1N(CCc2ccccc2)c2ccccc2C1(O)c1c[nH]c2ccccc12 (centres undefined),–
CCOC(=O)c1sc(SC)c2c1CCc1cnoc1-2,–
COc1ccc(C(=O)CSc2nc3ccc(Cl)cc3[nH]2)cc1OC,–
Cc1ccc(-c2nnc(SCC(=O)OC(C)C)o2)cc1,–
O=S(=O)(c1ccc2ccccc2c1)N1CCN(Cc2cc(Br)ccc2O)CC1,4.1
Cc1nc2cc(NCc3ccco3)ccc2n1C,–
c1cc(CNc2ccc3c(c2)OCO3)ccn1,–
S=C(Nc1ccccc1)Nc1ccc(C2CC2(Cl)Cl)cc1 (centres undefined),–
Cc1nc2sccn2c1-c1csc(Nc2ccc(Br)cc2)n1,4.2
CC1(C)CC(=O)c2c(cc(OS(=O)(=O)c3ccccc3)cc2OS(=O)(=O)c2ccccc2)O1,–
O=C(c1cc2n(n1)C(C(F)(F)F)CC(c1ccc(Cl)cc1)N2)N1CCCCC1 (centres undefined),–
Nc1nonc1C(=O)NCCNC(=O)c1cccc(Br)c1,5.2
C=CCn1c(N)c(C(=O)N/N=C/c2cccs2)sc1=S,–
Cn1cnc([N+](=O)[O-])c1NC1Cc2ccccc2C1,–
Cc1ccc2nc(Cc3nc4ccc(C)cc4[nH]3)[nH]c2c1,–
CN1CCN(CC(=O)N2CCc3ccccc32)CC1,–
SMILES,Dicer inh
CCN(CC)C(=S)Oc1c(C)c(C)nc(=S)n1CCCOC,9.4
CCCCCn1c(NCCO)nc2c1c(=O)[nH]c(=O)n2C,3.6
Cc1ccc(-n2cnc3cc(NCc4ccncc4)ccc32)cc1,–
CC1=C(C(=O)OCCOc2ccccc2)C(c2cccnc2)C2=C(CC(C)(C)CC2=O)N1 (centres undefined),3.46
COc1ccc(C2C/C(=N/O)C(C)C(c3ccc(OC)cc3)N2)cc1 (centres undefined),–
CCOC(=O)c1cc(C#N)c(Sc2ccccc2NC(=O)c2ccccc2)nc1C(F)(F)F,–
Cc1nn2c3c(cnc2c1-c1ccc(Cl)cc1)C(=O)CC(c1cccs1)C3 (centres undefined),–
CCn1c2ccccc2c2cc(C3C(C(=O)OCCOC)=C(C)NC4=C3C(=O)CCC4)ccc21 (centres undefined),3.6
O=C1CC(N2CCN(c3ncccn3)CC2)C(=O)N1c1ccc(Cl)cc1 (centres undefined),–
CC(=O)O/N=C/c1[nH]ncc1Br,–
CCCn1c(CCC(=O)O)ccc1-c1cccs1,3
Cc1nn(C)c(Oc2ccc(F)cc2)c1[N+](=O)[O-],–
Nc1c(-c2nn[nH]n2)cnn1-c1ccc(Cl)cc1Cl,–
CN(Cc1ccccc1)c1oc(COc2ccc(Cl)cc2)nc1C#N,–
O=C(NCc1ccc(Cl)cc1Cl)c1cccnc1Sc1cccc(Cl)c1,–
CCOC(=O)c1cnn(-c2ccccc2)c1NC(=O)CSc1nnc(-c2ccncc2)o1,–
O=C1Sc2ccc(S(=O)(=O)Nc3cccc(Cl)c3)c3cccc1c23,–
O=C(CSc1nnc2c(n1)[nH]c1ccccc12)Nc1nnc(-c2ccccc2)s1,–
Cc1c2c(=O)n(-c3ccccc3)[nH]c2cc(=O)n1Cc1cccs1,–
OCc1nc2ccccc2n1CC(O)COc1ccc(Cl)cc1 (centres undefined),–
COc1ccc(/C=C/c2nc(-c3ccncc3)no2)cc1OC,–
COc1ccc(C2/C(=C(\O)c3ccc(C)cc3)C(=O)C(=O)N2CCCn2ccnc2)cc1 (centres undefined),–
CCCc1c(C(=O)Nc2ccc(Cl)cc2)cnn1C,–
Fc1ccc(Oc2cc(C(F)(F)F)nc3c(Br)cccc23)c(Cl)c1,–
CCOc1ccccc1NC(=O)NC(=O)N(c1ccccc1)S(C)(=O)=O,–
SMILES,Dicer inh
CCCCCc1c(C)nc(Nc2nc(C)c3cccc(C)c3n2)[nH]c1=O,–
COCCOC(=O)c1c(C)oc2ccc(OC)cc12,–
Cc1ccc(C2(C)SCc3cc(C)c(C)cc3CS2)cc1,–
Cc1ccc(OCC(O)CN2C(=O)NC(C)(C)C2=O)cc1C (centres undefined),–
COc1cc2ccccc2cc1C(=O)Oc1cccc2ccc(C)nc12,–
CCOc1ccc(C2C(C(=O)OCCOC)=C(C)NC3=C2C(=O)CCC3)cc1OC (centres undefined),–
